According to PubChem BioAssay (Tox21):
Results filed as inconclusive are left out. Entries that show only a call come without a potency. Active and inactive are the calls of the source. Unless noted, calls follow the shape of the full dose curve.

Key:
[1] = Nuclear factor erythroid 2-related factor 2/antioxidant responsive element (Nrf2/ARE) small molecule agonists: luciferase reporter gene qHTS assay in human keratinocytes (AID 1919969); also: nearly all actives have a fitted effect of over 35% in size; also: potency is read from the fitted curve at half-maximal effect
[2] = target: Gonadotropin-releasing hormone receptor (Homo sapiens) (UniProt P30968); assay: Human gonadotropin-releasing hormone receptor (GnRHR) small molecule agonists, calcium flux assay in GnRHR-HEK293 cells (AID 1920063); also: nearly all actives have a fitted effect of over 35% in size
Gonadotropin-releasing hormone receptor (Homo sapiens), sequence (P30968 whole entry, looked up): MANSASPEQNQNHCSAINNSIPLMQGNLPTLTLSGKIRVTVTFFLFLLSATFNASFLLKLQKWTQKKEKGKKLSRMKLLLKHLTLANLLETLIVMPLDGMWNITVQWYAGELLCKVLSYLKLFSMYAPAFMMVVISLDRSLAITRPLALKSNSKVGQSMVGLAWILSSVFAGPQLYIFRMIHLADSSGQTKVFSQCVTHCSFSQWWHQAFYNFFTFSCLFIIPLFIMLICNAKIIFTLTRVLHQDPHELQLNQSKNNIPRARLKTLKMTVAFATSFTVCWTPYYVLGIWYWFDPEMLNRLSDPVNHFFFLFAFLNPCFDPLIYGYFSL
How it was run: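 HEK293 cells stably expressing human GnRHR were dye-loaded for 1 h at 37 C. Compound was added in agonist mode and fluorescence (Ex/Em 480/540) recorded kinetically for 3 min. Fifteen concentrations, triplicates.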

[3] = target: KiSS-1 receptor (Homo sapiens) (UniProt Q969F8); assay: Human kisspeptin (KISS1R) small molecule agonists, calcium flux assay in KISS1R-HEK293 cells (AID 1920064; active = well fitted curve in the direction sought with a large enough effect in the repeat runs; an effect the other way counts as inactive or inconclusive)
KiSS-1 receptor (Homo sapiens), sequence (Q969F8 whole entry, looked up): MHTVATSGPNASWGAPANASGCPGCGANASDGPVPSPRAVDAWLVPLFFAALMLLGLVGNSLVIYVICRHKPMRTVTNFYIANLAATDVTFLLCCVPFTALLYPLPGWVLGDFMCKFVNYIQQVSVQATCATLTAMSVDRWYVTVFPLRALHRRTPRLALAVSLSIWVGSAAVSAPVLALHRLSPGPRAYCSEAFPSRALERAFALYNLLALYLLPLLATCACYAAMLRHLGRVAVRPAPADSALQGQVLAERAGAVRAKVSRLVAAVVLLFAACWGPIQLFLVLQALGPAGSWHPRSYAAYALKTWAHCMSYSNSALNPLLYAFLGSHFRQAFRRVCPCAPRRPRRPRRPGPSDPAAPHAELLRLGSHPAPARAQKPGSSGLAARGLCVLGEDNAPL
How it was run: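 HEK293 cells stably expressing human KISS1R were loaded with calcium dye for 1 h at 37 C, then given compound; fluorescence (Ex/Em 480/540) was read kinetically for 3 min. Fifteen concentrations, triplicate.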

[4] = G protein-coupled receptor (GPCR) small molecule agonists, calcium flux assay: HEK293 wild type cell line counter screen (AID 1920065)
How it was run: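 Wild-type HEK293 cells plated 18 h, loaded with calcium dye 1 h at 37 C, then compounds added in agonist mode (ATP as positive control). Kinetic fluorescence Ex/Em 480/540 recorded 3 min at 1 sec intervals; 15 concentrations, triplicate.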

[5] = p53 small molecule agonists, cell-based qHTS assay with human liver microsomes (AID 1963577)
How it was run: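 Compounds act here after metabolic activation: human liver microsomes and NADPH, both at 0.5 mg/mL final, were co-added to p53RE-bla cells. Incubation ran 16 h at 37 C, followed by LiveBLAzer detection.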

[6] = p53 small molecule agonists, cell-based qHTS assay with rat liver microsomes (AID 1963578)
How it was run: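 Read-out is beta-lactamase reporter fluorescence (LiveBLAzer, 2 h, room temperature, dark) in p53RE-bla cells treated 16 h at 37 C with compound, rat liver microsomes and NADPH, both 0.5 mg/mL final.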

[7] = p53 small molecule agonists, cell-based qHTS assay with human liver microsomes: qHTS cell viability counter screen (AID 1963579); also: nearly all actives have a fitted effect of over 45% in size
How it was run: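 Cells carrying the p53 response-element beta-lactamase reporter are treated for 16 h at 37 C with test compounds in the presence of human liver microsomes and NADPH (both 0.5 mg/mL final); ATP-based CellTiter-Glo luminescence then reports viability.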

[8] = p53 small molecule agonists, cell-based qHTS assay with rat liver microsomes: qHTS cell viability counter screen (AID 1963580); also: nearly all actives have a fitted effect of over 45% in size
How it was run: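 p53RE-bla HCT-116 cells were exposed 16 h at 37 C to compounds with rat liver microsomes (0.5 mg/mL) and NADPH (0.5 mg/mL). Viability was measured in the same wells as ATP content by CellTiter-Glo luminescence.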

[9] = p53 small molecule agonists, cell-based qHTS assay: qHTS cell viability counter screen (AID 1963581); also: nearly all actives have a fitted effect of over 45% in size
How it was run: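 p53RE-bla HCT-116 cells, compounds added 5 h after plating and incubated 16 h at 37 C. Cytotoxicity measured in the same wells as intracellular ATP by CellTiter-Glo luminescence after 30 min at room temperature.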

[10] = p53 small molecule agonists, cell-based qHTS assay (AID 1963582; active = well fitted activation curve with a large enough effect in the signal ratio in the repeat runs, not every such curve was filed as active; the % refers to the signal ratio)
How it was run: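 p53RE-bla reporter cells, compounds added in DMSO after 5 h plating, incubated 16 h at 37 C. Beta-lactamase read via 2 h room-temperature LiveBLAzer B/G FRET substrate, fluorescence intensity.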

[11] = target: 5-hydroxytryptamine receptor 2A (Homo sapiens) (UniProt P28223); assay: 5-hydroxytryptamine receptor 2A (HTR2A) small molecule agonists, cell-based qHTS assay (AID 1963587); also: nearly all actives have a fitted effect of over 30% in size; also: potency is read from the fitted curve at half-maximal effect
5-hydroxytryptamine receptor 2A (Homo sapiens), sequence (P28223 whole entry, looked up): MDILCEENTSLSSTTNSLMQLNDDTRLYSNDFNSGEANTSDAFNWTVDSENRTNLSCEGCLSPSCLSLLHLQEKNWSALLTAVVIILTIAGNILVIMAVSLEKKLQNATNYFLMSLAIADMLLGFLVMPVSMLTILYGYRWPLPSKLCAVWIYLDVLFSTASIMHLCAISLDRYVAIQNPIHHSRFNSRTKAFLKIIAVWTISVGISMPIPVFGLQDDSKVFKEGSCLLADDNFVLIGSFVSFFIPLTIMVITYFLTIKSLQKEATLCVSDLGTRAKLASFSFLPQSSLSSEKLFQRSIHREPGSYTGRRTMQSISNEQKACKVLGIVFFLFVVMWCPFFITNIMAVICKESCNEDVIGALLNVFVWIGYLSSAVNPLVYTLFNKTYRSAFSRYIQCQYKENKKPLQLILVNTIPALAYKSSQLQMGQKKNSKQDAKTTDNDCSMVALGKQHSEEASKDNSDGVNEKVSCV
How it was run: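 CHO cells stably expressing human HTR2A, plated 18 h, loaded with calcium dye 1 h at 37 C. Agonist mode: compounds added and intracellular calcium fluorescence recorded kinetically for 2 min at 1 sec intervals.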

[12] = target: Muscarinic acetylcholine receptor M1 (Homo sapiens) (UniProt P11229); assay: Cholinergic receptor muscarinic 1 (CHRM1) small molecule antagonists, cell-based qHTS assay (AID 1963588); also: nearly all actives have a fitted effect of over 40% in size
Muscarinic acetylcholine receptor M1 (Homo sapiens), sequence (P11229 whole entry, looked up): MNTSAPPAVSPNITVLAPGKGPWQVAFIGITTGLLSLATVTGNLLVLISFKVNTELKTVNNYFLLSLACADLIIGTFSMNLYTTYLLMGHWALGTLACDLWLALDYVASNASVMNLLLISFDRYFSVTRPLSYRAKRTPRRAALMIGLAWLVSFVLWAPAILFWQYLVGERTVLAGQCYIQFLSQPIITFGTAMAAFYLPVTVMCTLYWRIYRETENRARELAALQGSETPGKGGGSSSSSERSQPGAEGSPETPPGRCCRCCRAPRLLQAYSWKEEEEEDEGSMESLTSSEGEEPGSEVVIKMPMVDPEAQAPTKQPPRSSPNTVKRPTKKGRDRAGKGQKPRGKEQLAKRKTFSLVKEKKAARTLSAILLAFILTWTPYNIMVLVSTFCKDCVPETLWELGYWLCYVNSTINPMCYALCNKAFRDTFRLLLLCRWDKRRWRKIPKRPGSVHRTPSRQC
How it was run: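 CHRM1-CHO calcium-flux assay, antagonist mode. Cells were seeded 18 h, dye-loaded 1 h at 37 C and given compound for 5 min at RT, then acetylcholine was added at 50nM. FDSS fluorescence was read 3 min; 15 concentrations, three runs.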

[13] = target: Muscarinic acetylcholine receptor M1 (Homo sapiens) (UniProt P11229); assay: Cholinergic receptor muscarinic 1 (CHRM1) small molecule agonists, cell-based qHTS assay (AID 1963589); also: nearly all actives have a fitted effect of over 35% in size
How it was run: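 CHO cells stably expressing human CHRM1 were loaded with calcium dye for 1 h at 37 C, then compound was added in agonist mode. Intracellular calcium fluorescence was followed kinetically at 1 s intervals. Fifteen concentrations were tested in three independent runs.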

[14] = cAMP Responsive Elements (CRE) small molecule antagonists, cell-based qHTS assay (AID 1963591; active = well fitted inhibition curve with a large enough effect in the signal ratio in the repeat runs, not every such curve was filed as active; the % refers to the signal ratio)
How it was run: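 CRE-bla HEK293T cells plated 18 h, then given compound plus NKH477 at 0.25 uM final for 3 h at 37C. Beta-lactamase reporter read with LiveBLAzer B/G FRET substrate after 2 h at room temperature.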

[15] = target: Beta-2 adrenergic receptor (Homo sapiens) (UniProt P07550); assay: Adrenergic beta2 receptor (ADRB2) small molecule antagonists, cell-based qHTS assay (AID 1963592); also: series mostly up to about 92 µM; nearly all actives have a fitted effect of over 50% in size
Beta-2 adrenergic receptor (Homo sapiens), sequence (P07550 whole entry, looked up): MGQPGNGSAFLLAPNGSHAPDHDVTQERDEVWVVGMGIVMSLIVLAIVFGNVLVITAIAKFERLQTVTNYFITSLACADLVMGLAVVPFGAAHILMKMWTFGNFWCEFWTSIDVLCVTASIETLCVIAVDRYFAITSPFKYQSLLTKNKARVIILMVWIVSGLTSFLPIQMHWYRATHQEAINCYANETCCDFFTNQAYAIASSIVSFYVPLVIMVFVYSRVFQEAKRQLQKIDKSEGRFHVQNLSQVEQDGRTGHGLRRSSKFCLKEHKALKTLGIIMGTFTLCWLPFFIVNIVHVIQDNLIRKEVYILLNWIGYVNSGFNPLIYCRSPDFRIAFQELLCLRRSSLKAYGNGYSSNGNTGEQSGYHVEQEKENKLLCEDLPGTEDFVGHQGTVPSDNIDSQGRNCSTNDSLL
How it was run: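 Cells (CHO, stable ADRB2 overexpression) incubated 18-20hr at 37C; compounds added from DMSO; agonist mix (1nM isoproterenol, 100uM IBMX, 25uM Ro-20-1724) added; 0.5hr RT; d2-cAMP and anti-cAMP-cryptate added; 1hr RT; 665/615 nm read.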

[16] = target: D(2) dopamine receptor (Homo sapiens) (UniProt P14416); assay: Dopamine D2 receptor (DRD2) small molecule agonists, cell-based qHTS assay (AID 1963594); also: nearly all actives have a fitted effect of over 35% in size
D(2) dopamine receptor (Homo sapiens), sequence (P14416 whole entry, looked up): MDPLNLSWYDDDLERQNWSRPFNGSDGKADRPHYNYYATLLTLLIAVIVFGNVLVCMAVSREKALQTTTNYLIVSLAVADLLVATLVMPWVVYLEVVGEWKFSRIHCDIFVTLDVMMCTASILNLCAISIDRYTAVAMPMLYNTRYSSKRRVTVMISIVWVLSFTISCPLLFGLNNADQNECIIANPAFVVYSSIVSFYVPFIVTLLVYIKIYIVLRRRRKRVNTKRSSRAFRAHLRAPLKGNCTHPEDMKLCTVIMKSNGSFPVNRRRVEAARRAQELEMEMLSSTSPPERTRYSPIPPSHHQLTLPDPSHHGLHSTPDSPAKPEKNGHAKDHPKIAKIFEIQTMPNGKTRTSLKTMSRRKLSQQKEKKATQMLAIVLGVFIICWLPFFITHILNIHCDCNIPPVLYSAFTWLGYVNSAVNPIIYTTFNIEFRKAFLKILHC
How it was run: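 HEK293 cells stably expressing human DRD2, pre-treated with PDE inhibitor Ro20-1724 (0.1 mM final) and compound 10 min at room temperature, then stimulated with NKH477 (200nM […]) for 30 min. cAMP read by HTRF (665/620 nm).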

[17] = target: D(2) dopamine receptor (Homo sapiens) (UniProt P14416); assay: Dopamine D2 receptor (DRD2) small molecule antagonists, cell-based qHTS assay (AID 1963595; active = well fitted inhibition curve with a large enough effect in the signal ratio in the repeat runs, with a control signal flat; the % refers to the signal ratio)
How it was run: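 Readout: HTRF cAMP, cAMP-d2 competing with cellular cAMP for anti-cAMP cryptate, read after 1 h. Cells: DRD2-HEK293. Conditions: 0.1 mM Ro20-1724, 12 nM quinpirole, 200 nM NKH477, 30 min RT.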

[18] = Nuclear factor erythroid 2-related factor 2/antioxidant responsive element (Nrf2/ARE) small molecule agonists: qHTS cell viability counter screen in human keratinocytes (AID 1919968; active = well fitted curve in the direction sought with a large enough effect in the repeat runs; an effect the other way counts as inactive or inconclusive; also: nearly all actives have a fitted effect of over 55% in size)
How it was run: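 KeratinoSens HaCaT cells, 1,500/well, preincubated 5 h, then exposed to compounds in DMSO for 23 h at 37 C/5% CO2. Viability read as CellTiter-Fluor fluorescence after 1 h, in the same wells as the ARE-luciferase read.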

[19] = target: 5-hydroxytryptamine receptor 2A (Homo sapiens) (UniProt P28223); assay: 5-hydroxytryptamine receptor 2A (HTR2A) small molecule antagonists, cell-based qHTS assay (AID 1963586); also: nearly all actives have a fitted effect of over 45% in size
How it was run: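 Antagonist-mode intracellular calcium assay: DOI (4 nM) added after 5 min compound pre-incubation at room temperature to dye-loaded HTR2A-CHO cells. Fluorescence followed for 3 min, sampled every second.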

[20] = cAMP Responsive Elements (CRE) small molecule agonists, cell-based qHTS assay (AID 1963590)
How it was run: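 CRE-bla HEK 293T cells, 2,000/well in DMEM with 10% dialyzed FBS and 25 mM HEPES, pre-incubated 18 h at 37 C, then exposed to compound 3 h at 37 C. Beta-lactamase reporter read with LiveBLAzer B/G FRET substrate after 2 h at room temperature.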

| SMILES | Potency [1] | Potency [2] | Potency [3] | Potency [4] | Potency [5] | Potency [6] | Potency [7] | Potency [8] | Potency [9] | Potency [10] | Potency [11] | Potency [12] | Potency [13] | Potency [14] | Potency [15] | Potency [16] | Potency [17] | Potency [18] | Potency [19] | Potency [20] |
| --- | --- | --- | --- | --- | --- | --- | --- | --- | --- | --- | --- | --- | --- | --- | --- | --- | --- | --- | --- | --- |
| CCCCCCCC/C=C\CCCCCCCC(=O)NCc1ccc(O)c(OC)c1 | inactive | inactive | inactive | inactive | inactive | inactive | inactive | inactive | inactive | inactive | inactive | inactive | inactive | inactive | inactive | inactive | inactive |  |  |  |
| CCCCCCCCCCCCSC#N |  |  |  | inactive | inactive | inactive |  | inactive | inactive | inactive | inactive |  | inactive |  | inactive | inactive | inactive | inactive | inactive | inactive |
| CCCCC/C(=C\c1ccccc1)CO | inactive | inactive | inactive | inactive | inactive | inactive | inactive | inactive | inactive | inactive | 54.3 µM (active) | inactive | inactive | inactive | inactive | inactive | inactive |  |  |  |
| O=[N+]([O-])c1ccc(Nc2ccc(Nc3ccccc3)c(S(=O)(=O)O)c2)c([N+](=O)[O-])c1 | inactive | inactive | inactive | inactive | inactive | inactive | inactive | inactive | inactive | inactive | inactive | inactive | inactive | inactive | inactive | inactive | inactive |  | inactive | inactive |
| CCC(C)c1cc(C(C)(C)C)c(O)c(C(C)(C)C)c1 (stereo unspecified) | 16.9 µM (active) | inactive | inactive | inactive | inactive | inactive | inactive | inactive | inactive | inactive | inactive | inactive | inactive | inactive | inactive | inactive | inactive |  | inactive | inactive |
| COC(C(=O)O)c1ccccc1 (stereo unspecified) |  |  |  | inactive | inactive | inactive | inactive | inactive |  | inactive | inactive | inactive | inactive | inactive | inactive | inactive | inactive | inactive | inactive | inactive |
| Cc1c(C(=O)O)c(O)cc2c1C(=O)c1c(O)c([C@@H]3O[C@H](CO)[C@@H](O)[C@H](O)[C@H]3O)c(O)c(O)c1C2=O | inactive | inactive | inactive | inactive | inactive | inactive | inactive | inactive | inactive | inactive |  | inactive | inactive | inactive |  |  |  |  | inactive |  |
| O=C(CC(=O)c1ccccc1)c1ccccc1 | 32.9 µM (active) | inactive | inactive | inactive | inactive | inactive | inactive | inactive | inactive | inactive |  | inactive |  | inactive | inactive |  | inactive |  | inactive |  |
